# Results: PubChem BioAssay (NCI)
# This is part of a sample that, as a whole, favours compounds with a hit. Of some 83,000 tested, about 20% had one in any assay.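 Step 1: grow cells in 96-well plates. Step 2: add test compound at a single concentration. Step 3: incubate 48 h. Step 4: record percent growth.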 Unmarked numbers belong to inactive results. The calls were made as follows: active = growth percent below 10; inactive = the rest.
# Tested on: RPMI-8226 leukemia
# Assay: NCI-60 one-dose screen, 48 h (100 = growth as untreated, 0 = no growth, -100 = all killed)
# Conditions: 10 µM unless noted
row,Structure (SMILES),growth [%]
1,O=C(OCc1ccccc1)n1nnc2ccccc21,109
2,COC1(OC)C2(Cl)C(Cl)=C(Cl)C1(Cl)C1COCC12 (stereo not given),106
3,CCOC(=O)CO,110
4,COc1cc(C(=O)NC(=S)NCc2ccncc2)cc(OC)c1OC,97.2
5,Nc1ncnc2c1ncn2C1OC(CO)C2OC21 (stereo not given),103
6,CC(C)(C)[Si](C)(C)OCC1OC(n2cnc3c(N)ncnc32)CC1OS(C)(=O)=O (stereo not given),103
7,Cc1ccc(C)c(CCO)c1,138
8,CC(=O)CSc1ncnc2nc[nH]c12,76.6
9,CCOC(OCC)C(=O)c1ccccc1,99.8
10,CCCCCCCCCCCCCCCCOc1ccccc1NC(=O)CC(C)=O,64
11,CC1(c2ccccc2)CO1 (stereo not given),103
12,Cc1ccc(C)c(CN(C)C)c1O,121
13,O=Cc1ccc(O)c(O)c1,87.5
14,C/C(=N\N=C(/C)c1cccc([N+](=O)[O-])c1)c1cccc([N+](=O)[O-])c1,87.7
15,Cc1nc(C)c(C(=O)O)cc1C(=O)O,106
16,CCN(CC)CCCC(C)NC(=S)N/N=C(\C)c1ccccn1 (stereo not given),58.9
17,COc1ccc(-c2csc(NC(=O)Nc3nc(-c4ccc(OC)cc4)cs3)n2)cc1,69.5
18,NC(CSSCC(N)C(=O)O)C(=O)O (stereo not given),53.6
19,Cc1cc(Cc2ccccc2)c(O)c(Cc2ccccc2)c1,103
20,NNc1ncnc2nc[nH]c12,13.4
